Assay results published in PubChem BioAssay (Tox21).
“And” between values parts separate entries of the source, which are not always exact repeats. Equal values may be shown once. Results filed as inconclusive are left out. Where a structure was tested more than once in an assay, its records may differ in their call. The source made the active and inactive calls. Unless noted, calls follow the shape of the full dose curve.

Key:
[1] = Nuclear factor erythroid 2-related factor 2/antioxidant responsive element (Nrf2/ARE) small molecule agonists: qHTS cell viability counter screen in human keratinocytes (AID 1919968; active = well fitted curve in the direction sought with a large enough effect in the repeat runs; an effect the other way counts as inactive or inconclusive; also: nearly all actives have a fitted effect of over 55% in size)
Method in brief: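 Viability counter-screen: KeratinoSens reporter cells, DMSO-delivered compounds, 23 h at 37 C, CellTiter-Fluor fluorescence.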

[2] = Nuclear factor erythroid 2-related factor 2/antioxidant responsive element (Nrf2/ARE) small molecule agonists: luciferase reporter gene qHTS assay in human keratinocytes (AID 1919969); also: nearly all actives have a fitted effect of over 35% in size; also: potency is read from the fitted curve at half-maximal effect
[3] = biological target: Gonadotropin-releasing hormone receptor (Homo sapiens) (UniProt P30968); assay: Human gonadotropin-releasing hormone receptor (GnRHR) small molecule agonists, calcium flux assay in GnRHR-HEK293 cells (AID 1920063); also: nearly all actives have a fitted effect of over 35% in size
Method in brief: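 Tox21-format agonist screen using human GnRHR-expressing HEK293 cells and a fluorescent calcium dye; kinetic 3-min fluorescence reading after compound addition, 15-point concentration series run in triplicate.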

[4] = biological target: KiSS-1 receptor (Homo sapiens) (UniProt Q969F8); assay: Human kisspeptin (KISS1R) small molecule agonists, calcium flux assay in KISS1R-HEK293 cells (AID 1920064; active = well fitted curve in the direction sought with a large enough effect in the repeat runs; an effect the other way counts as inactive or inconclusive)
Method in brief: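 Intracellular calcium mobilization in KISS1R-HEK293 cells was recorded by fluorescence (Ex/Em 480/540) for 3 min following compound addition to cells pre-loaded 1 h with calcium dye.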

[5] = G protein-coupled receptor (GPCR) small molecule agonists, calcium flux assay: HEK293 wild type cell line counter screen (AID 1920065)
Method in brief: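 In this agonist-mode screen, ATP is the positive control and DMSO the vehicle. Cells grow 18 h before a 1 h dye incubation at 37 C; signal is taken at Ex/Em 480/540 over 3 min.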

[6] = p53 small molecule agonists, cell-based qHTS assay with human liver microsomes: qHTS cell viability counter screen (AID 1963579); also: nearly all actives have a fitted effect of over 45% in size
Method in brief: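 Cytotoxicity counter screen: p53RE-bla, 4,000 cells/well; 5 h settle, 37 C/5% CO2; cpd + HLM 0.5 mg/mL + NADPH 0.5 mg/mL (final); 16 h, 37 C; CellTiter-Glo, 30 min RT, luminescence.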

[7] = p53 small molecule agonists, cell-based qHTS assay with rat liver microsomes: qHTS cell viability counter screen (AID 1963580); also: nearly all actives have a fitted effect of over 45% in size
Method in brief: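 p53RE-bla HCT-116 cells (4,000/well) rested 5 h at 37 C, then given Tox21 compounds in DMSO with rat liver microsomes (0.5 mg/mL final) plus NADPH (0.5 mg/mL final) for 16 h at 37 C. Viability read by CellTiter-Glo luminescence after 30 min at room temperature.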

[8] = p53 small molecule agonists, cell-based qHTS assay (AID 1963582; active = well fitted activation curve with a large enough effect in the signal ratio in the repeat runs, not every such curve was filed as active; the % refers to the signal ratio; also: potency is read from the fitted curve at half-maximal effect)
Method in brief: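 Agonist activity was scored from beta-lactamase FRET fluorescence in p53RE-bla cells treated 16 h at 37 C with compounds in DMSO, substrate incubation being 2 h at room temperature.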

[9] = biological target: 5-hydroxytryptamine receptor 2A (Homo sapiens) (UniProt P28223); assay: 5-hydroxytryptamine receptor 2A (HTR2A) small molecule antagonists, cell-based qHTS assay (AID 1963586); also: nearly all actives have a fitted effect of over 45% in size
Method in brief: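 Antagonist-mode intracellular calcium assay: DOI (4 nM) added after 5 min compound pre-incubation at room temperature to dye-loaded HTR2A-CHO cells. Fluorescence followed for 3 min, sampled every second.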

[10] = biological target: 5-hydroxytryptamine receptor 2A (Homo sapiens) (UniProt P28223); assay: 5-hydroxytryptamine receptor 2A (HTR2A) small molecule agonists, cell-based qHTS assay (AID 1963587); also: nearly all actives have a fitted effect of over 30% in size
Method in brief: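 HTR2A-CHO cells, plated 18 h at 37 C/5% CO2, dye-loaded 1 h at 37 C; compounds in DMSO added by pin tool (agonist mode). Intracellular calcium flux read as kinetic fluorescence on FDSS over 2 min at 1 s intervals.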

[11] = biological target: Muscarinic acetylcholine receptor M1 (Homo sapiens) (UniProt P11229); assay: Cholinergic receptor muscarinic 1 (CHRM1) small molecule antagonists, cell-based qHTS assay (AID 1963588); also: nearly all actives have a fitted effect of over 40% in size
Method in brief: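 CHRM1-CHO calcium-flux assay, antagonist mode. Cells were seeded 18 h, dye-loaded 1 h at 37 C and given compound for 5 min at RT, then acetylcholine was added at 50nM. FDSS fluorescence was read 3 min; 15 concentrations, three runs.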

[12] = biological target: Muscarinic acetylcholine receptor M1 (Homo sapiens) (UniProt P11229); assay: Cholinergic receptor muscarinic 1 (CHRM1) small molecule agonists, cell-based qHTS assay (AID 1963589); also: nearly all actives have a fitted effect of over 35% in size
Method in brief: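 Stable CHRM1-CHO cells (human receptor) were incubated 18 h, dye-loaded for 1 h at 37 C and exposed to test compounds for agonist activity, with calcium-dependent fluorescence followed kinetically.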

[13] = cAMP Responsive Elements (CRE) small molecule agonists, cell-based qHTS assay (AID 1963590)
Method in brief: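 FRET-based beta-lactamase readout (LiveBLAzer B/G, 2 h RT) quantified CRE activation in HEK 293T CRE-bla cells after 3 h treatment with DMSO-dissolved compounds.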

[14] = cAMP Responsive Elements (CRE) small molecule antagonists, cell-based qHTS assay (AID 1963591; active = well fitted inhibition curve with a large enough effect in the signal ratio in the repeat runs, not every such curve was filed as active; the % refers to the signal ratio)
Method in brief: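 qHTS in CRE-bla HEK 293T cells: compound in DMSO, then 0.25 uM NKH477 (final), 3 h at 37 °C/5% CO2; beta-lactamase FRET read-out after 2 h substrate incubation.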

[15] = biological target: Beta-2 adrenergic receptor (Homo sapiens) (UniProt P07550); assay: Adrenergic beta2 receptor (ADRB2) small molecule antagonists, cell-based qHTS assay (AID 1963592); also: series mostly up to about 92 µM; nearly all actives have a fitted effect of over 50% in size
Method in brief: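 Cells (CHO, stable ADRB2 overexpression) incubated 18-20hr at 37C; compounds added from DMSO; agonist mix (1nM isoproterenol, 100uM IBMX, 25uM Ro-20-1724) added; 0.5hr RT; d2-cAMP and anti-cAMP-cryptate added; 1hr RT; 665/615 nm read.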

[16] = biological target: D(2) dopamine receptor (Homo sapiens) (UniProt P14416); assay: Dopamine D2 receptor (DRD2) small molecule antagonists, cell-based qHTS assay (AID 1963595; active = well fitted inhibition curve with a large enough effect in the signal ratio in the repeat runs, with a control signal flat; the % refers to the signal ratio)
Method in brief: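 Antagonist mode in DRD2-HEK293 cells: after compound addition with 0.1 mM Ro20-1724, cells received quinpirole (12 nM) and NKH477 (200 nM) for 30 min at room temperature; HTRF cAMP read after 1 h detection.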

[17] = p53 small molecule agonists, cell-based qHTS assay with rat liver microsomes (AID 1963578)
Method in brief: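 Cells carrying a p53 response element–beta-lactamase reporter were plated and rested 5 h, then dosed with compound in DMSO plus rat liver microsomes and NADPH, each at 0.5 mg/mL final. After 16 h at 37 C, LiveBLAzer substrate was added for 2 h.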

[18] = p53 small molecule agonists, cell-based qHTS assay: qHTS cell viability counter screen (AID 1963581); also: nearly all actives have a fitted effect of over 45% in size
Method in brief: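 Compounds are pinned onto HCT-116 p53RE-bla cells and left 16 h at 37 C. Following the reporter FRET read, ATP is quantified by CellTiter-Glo luminescence after 30 min at room temperature.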

[19] = biological target: D(2) dopamine receptor (Homo sapiens) (UniProt P14416); assay: Dopamine D2 receptor (DRD2) small molecule agonists, cell-based qHTS assay (AID 1963594); also: nearly all actives have a fitted effect of over 35% in size
Method in brief: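 HEK293 cells stably expressing DRD2 were cultured 24 h at 37 C, then given Ro20-1724 (0.1 mM final) and compounds for 10 min at room temperature. NKH477 (200nM) was then added for 30 min. cAMP was read by HTRF.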

[20] = biological target: Beta-2 adrenergic receptor (Homo sapiens) (UniProt P07550); assay: Adrenergic beta2 receptor (ADRB2) small molecule agonists, cell-based qHTS assay (AID 1963593);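 also: CHO cells stably overexpressing human ADRB2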
Method in brief: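 CHO cells stably over-expressing ADRB2 were plated overnight at 37C, then dosed with compounds plus a stimulation mix containing 100uM IBMX and 25uM Ro-20-1724 for 0.5hr at room temperature. cAMP was measured by HTRF competition, 1hr.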

Measured: Potency

Chain of Beta-2 adrenergic receptor (Homo sapiens) (P07550 whole entry, looked up): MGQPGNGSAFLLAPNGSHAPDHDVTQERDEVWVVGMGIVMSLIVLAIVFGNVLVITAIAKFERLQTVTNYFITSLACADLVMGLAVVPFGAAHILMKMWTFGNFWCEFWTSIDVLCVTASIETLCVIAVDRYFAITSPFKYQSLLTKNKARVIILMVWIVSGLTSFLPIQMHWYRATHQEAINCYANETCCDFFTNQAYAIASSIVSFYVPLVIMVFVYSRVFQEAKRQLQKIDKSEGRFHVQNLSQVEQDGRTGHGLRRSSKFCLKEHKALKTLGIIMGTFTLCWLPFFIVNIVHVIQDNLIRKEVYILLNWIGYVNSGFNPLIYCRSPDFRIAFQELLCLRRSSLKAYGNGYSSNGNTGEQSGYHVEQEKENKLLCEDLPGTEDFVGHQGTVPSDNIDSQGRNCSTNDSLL
Chain of Gonadotropin-releasing hormone receptor (Homo sapiens) (P30968 whole entry, looked up): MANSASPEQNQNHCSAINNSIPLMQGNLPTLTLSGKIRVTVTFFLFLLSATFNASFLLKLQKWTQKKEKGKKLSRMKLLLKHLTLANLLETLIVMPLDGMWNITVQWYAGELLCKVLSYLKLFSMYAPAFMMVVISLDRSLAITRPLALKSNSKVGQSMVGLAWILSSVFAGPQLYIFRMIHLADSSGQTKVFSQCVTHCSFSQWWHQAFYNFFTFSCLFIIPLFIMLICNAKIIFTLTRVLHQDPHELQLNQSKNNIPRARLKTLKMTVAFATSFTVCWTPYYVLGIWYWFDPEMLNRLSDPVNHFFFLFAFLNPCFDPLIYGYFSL
Chain of Muscarinic acetylcholine receptor M1 (Homo sapiens) (P11229 whole entry, looked up): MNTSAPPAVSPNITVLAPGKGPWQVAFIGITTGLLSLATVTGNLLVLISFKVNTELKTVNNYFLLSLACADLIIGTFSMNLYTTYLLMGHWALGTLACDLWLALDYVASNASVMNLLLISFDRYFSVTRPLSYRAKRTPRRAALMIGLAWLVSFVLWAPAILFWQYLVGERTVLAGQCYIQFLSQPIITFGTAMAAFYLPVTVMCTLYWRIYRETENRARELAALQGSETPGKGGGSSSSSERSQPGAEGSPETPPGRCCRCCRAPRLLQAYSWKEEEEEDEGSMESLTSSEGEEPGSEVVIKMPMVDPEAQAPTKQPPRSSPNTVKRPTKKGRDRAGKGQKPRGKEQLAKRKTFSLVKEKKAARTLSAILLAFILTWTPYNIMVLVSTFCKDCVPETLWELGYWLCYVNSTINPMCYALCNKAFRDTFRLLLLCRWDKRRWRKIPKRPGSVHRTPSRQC
Chain of KiSS-1 receptor (Homo sapiens) (Q969F8 whole entry, looked up): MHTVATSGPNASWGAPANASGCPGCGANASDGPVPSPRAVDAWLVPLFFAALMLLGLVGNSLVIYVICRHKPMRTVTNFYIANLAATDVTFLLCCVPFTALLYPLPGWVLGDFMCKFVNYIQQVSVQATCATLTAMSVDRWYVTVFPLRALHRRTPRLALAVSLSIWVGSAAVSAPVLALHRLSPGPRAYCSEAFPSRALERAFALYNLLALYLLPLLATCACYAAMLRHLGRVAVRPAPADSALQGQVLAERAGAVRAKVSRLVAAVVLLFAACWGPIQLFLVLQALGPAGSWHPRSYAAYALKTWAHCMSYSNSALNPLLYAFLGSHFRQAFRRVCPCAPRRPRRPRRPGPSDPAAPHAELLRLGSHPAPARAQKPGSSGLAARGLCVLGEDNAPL
Chain of D(2) dopamine receptor (Homo sapiens) (P14416 whole entry, looked up): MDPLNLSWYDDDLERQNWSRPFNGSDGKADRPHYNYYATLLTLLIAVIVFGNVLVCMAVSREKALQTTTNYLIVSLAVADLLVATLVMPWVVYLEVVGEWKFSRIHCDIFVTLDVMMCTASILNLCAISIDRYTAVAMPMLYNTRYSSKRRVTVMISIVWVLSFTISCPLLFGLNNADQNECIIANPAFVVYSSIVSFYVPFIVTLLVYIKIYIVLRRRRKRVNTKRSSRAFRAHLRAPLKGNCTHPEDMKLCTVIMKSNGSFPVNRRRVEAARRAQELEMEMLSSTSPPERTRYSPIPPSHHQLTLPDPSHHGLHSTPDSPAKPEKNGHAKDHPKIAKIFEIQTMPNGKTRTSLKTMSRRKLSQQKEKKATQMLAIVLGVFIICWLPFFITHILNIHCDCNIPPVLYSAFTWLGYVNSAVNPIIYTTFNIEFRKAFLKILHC
Chain of 5-hydroxytryptamine receptor 2A (Homo sapiens) (P28223 whole entry, looked up): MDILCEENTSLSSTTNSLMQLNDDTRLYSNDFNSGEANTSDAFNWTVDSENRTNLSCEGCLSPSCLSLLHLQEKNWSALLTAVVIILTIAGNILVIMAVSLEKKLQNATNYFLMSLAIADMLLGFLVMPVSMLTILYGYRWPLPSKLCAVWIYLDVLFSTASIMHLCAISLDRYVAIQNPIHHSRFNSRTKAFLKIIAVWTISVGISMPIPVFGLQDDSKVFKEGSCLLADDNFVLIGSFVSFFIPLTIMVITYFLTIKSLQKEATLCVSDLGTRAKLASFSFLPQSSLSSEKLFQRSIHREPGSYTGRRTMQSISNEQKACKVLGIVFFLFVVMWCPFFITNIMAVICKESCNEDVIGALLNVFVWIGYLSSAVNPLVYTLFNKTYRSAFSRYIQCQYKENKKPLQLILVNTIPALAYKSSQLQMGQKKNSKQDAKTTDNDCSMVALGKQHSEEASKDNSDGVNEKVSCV

C=C(C)C(=O)OCCOC(=O)C(=C)C
inactive: [1] | [2] | [3] | [4] | [5] | [6] | [7] | [8] | [9] | [10] | [11] | [12] | [13] | [14] | [15] | [16]

C=CC(=O)OCCCC
inactive: [1] | [2] | [3] | [4] | [5] | [17] | [6] | [7] | [18] | [8] | [9] | [10] | [11] | [12] | [13] | [14] | [15] | [19] | [16]

COc1ccc(C(=O)c2ccccc2)c(O)c1
inactive and 54.5 µM (active): [2]
inactive: [1] | [3] | [4] | [5] | [17] | [6] | [7] | [18] | [8] | [9] | [10] | [11] | [12] | [14] | [15] | [16]

Nc1ccc2c(O)cc(S(=O)(=O)O)cc2c1
active: [8] 12.9 µM and 16.2 µM
inactive: [1] | [2] | [3] | [4] | [5] | [6] | [7] | [9] | [10] | [11] | [12] | [13] | [14] | [16]

CC(=O)Oc1c(C)c(C)c2c(c1C)CC[C@@](C)(CCC[C@H](C)CCC[C@H](C)CCCC(C)C)O2
inactive: [1] | [2] | [3] | [4] | [5] | [17] | [6] | [7] | [18] | [8] | [9] | [10] | [11] | [12] | [13] | [14] | [15] | [20] | [19] | [16]

CC(C)(C)[C@@H](O)[C@@H](Cc1ccc(Cl)cc1)n1cncn1
inactive: [1] | [2] | [3] | [4] | [5] | [18] | [9] | [10] | [11] | [12] | [13] | [14] | [15] | [20] | [19] | [16]

COc1ccc(O)cc1
inactive: [1] | [2] | [3] | [4] | [5] | [7] | [18] | [8] | [9] | [10] | [11] | [12] | [13] | [14] | [15] | [20] | [19] | [16]

CCCCCCOC(C)=O
inactive: [1] | [2] | [3] | [4] | [5] | [17] | [6] | [7] | [8] | [9] | [10] | [11] | [12] | [13] | [14] | [15] | [19] | [16]

C=C(C)C(=O)Nc1ccc(Cl)c(Cl)c1
inactive: [1] | [3] | [4] | [5] | [17] | [6] | [7] | [18] | [8] | [9] | [10] | [11] | [12] | [13] | [14] | [15] | [19] | [16]
active: [2] 55 µM and 43.1 µM

CN1C(C(=O)Nc2ccccn2)=C(O)c2ccccc2S1(=O)=O
inactive: [1] | [2] | [3] | [4] | [5] | [17] | [6] | [7] | [8] | [13] | [15] | [19] | [16]

CCCCOC(=O)c1ccc(N)cc1
inactive: [1] | [2] | [3] | [4] | [5] | [6] | [7] | [18] | [8] | [13] | [14] | [15] | [19] | [16]

COC(=O)c1ccc(O)cc1
inactive: [1] | [2] | [3] | [4] | [5] | [17] | [6] | [7] | [18] | [8] | [13] | [14] | [15] | [20] | [19] | [16]

c1ccc2c(c1)ccc1cc3c(ccc4ccccc43)cc12
inactive: [1] | [3] | [4] | [5] | [17] | [6] | [7] | [8] | [9] | [10] | [11] | [12] | [13] | [14] | [15] | [20] | [19] | [16]
active: [2] 17 µM and 2.15 µM

COc1cc(NC(=O)CC(C)=O)c(OC)cc1Cl
inactive: [1] | [2] | [3] | [4] | [5] | [6] | [18] | [8] | [9] | [10] | [12] | [15] | [19] | [16]

CC(C)(C#N)c1cc(Cn2cncn2)cc(C(C)(C)C#N)c1
inactive: [1] | [2] | [3] | [4] | [5] | [17] | [6] | [7] | [18] | [8] | [13] | [14] | [15] | [20] | [19] | [16]

CCCCNC(N)=O
inactive: [1] | [2] | [3] | [4] | [5] | [17] | [6] | [7] | [18] | [8] | [9] | [10] | [11] | [12] | [13] | [14] | [15] | [20] | [19] | [16]
